Data published in paper PMC5540273 (PLoS ONE, 2017).

Test system: ACVRL1
Conditions: concentration: 1 μM, replicates: in singlicate; n = 1
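Also: KINOMEscan kinase panel screen.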

| SMILES | %Inh |
| --- | --- |
| Cc1ccc(C(=O)N2CC[C@@H](O)C2)cc1-n1c(C)cc(OCc2ccc(F)cc2F)c(Br)c1=O | 0% |
| c1ccc(Oc2ccc(Nc3ccnc4cc(-c5ccc(CNCCN6CCOCC6)o5)ccc34)cc2)nc1 [GW567145] | 0% |
| CC(C)c1nc(-c2cccc(NS(=O)(=O)c3c(F)cccc3F)c2F)c(-c2ccnc(Nc3ccc(N4CCOCC4)nc3)n2)s1 [GSK2008607] | 11% |
| c1ccc(-c2cnc3nccnn23)cc1 [AH20685] | 0% |
| CCn1c(-c2nonc2N)nc2c(C#CC(C)(C)O)nc(OC[C@H](N)c3ccccc3)cc21 [GSK943949] | 0% |
| CSc1cccc2c(-c3ccncn3)c(-c3ccc(F)cc3)nn12 [GW514786] | 0% |
| FC(F)(F)c1ccc(/C=C/c2cncnc2Nc2ccc3[nH]c(Cc4ccccc4)nc3c2)cc1 [GW709199] | 0% |
| C[C@@H](Oc1cc(-n2cnc3cc(-c4ccnc(NCCS(C)(=O)=O)c4)ccc32)sc1C(N)=O)c1ccccc1Cl [GSK907232] | 0% |
| O=C(Nc1n[nH]c2cc(-c3ccoc3)ccc12)C1CC1 [SB-738481] | 0% |
| CC(C)(C)c1ccc2nccc(Nc3cccc(O)c3)c2c1 [GW856795] | 0% |
| Cl.Cl.NCC(NC(=O)c1cc(-c2ccccc2)c(-c2ccnc3[nH]ccc23)s1)c1ccccc1 (stereo not shown) [GSK1321561] | 0% |
| CCc1ccc(-c2ccc3c(c2)-c2c(cnn2C)S(=O)(=O)N3C)cc1 | 17% |
| Cl.Cl.NCC(NCc1ccc(-c2ccnc3[nH]ccc23)s1)c1ccccc1 (stereo not shown) [GSK1321565] | 0% |
| Cl.NC(=O)c1cccc(Nc2nccc(Nc3ccc(Oc4c(Cl)cccc4Cl)c(Cl)c3)n2)c1 [GW659009] | 7% |
| Cc1ccc(C)c(NC(=O)NC2CCN(c3ccnc(Nc4ccc(F)cc4)n3)C2)c1 (stereo not shown) [GSK1379720] | 0% |
| COC(=O)Nc1nc2cc(Oc3ccc(NC(=O)Nc4cc(C(F)(F)F)ccc4F)cn3)ccc2[nH]1.Cl.Cl [GW681170] | 0% |
| Cn1cc(-c2[nH]c3cc(NC(=O)[C@H](N)C4CCCCC4)cc4c3c2C=NNC4=O)cn1 | 0% |
| CCn1c(-c2nonc2N)nc2c(C#CC(C)(C)O)ncc(OCCCCN)c21.O=C(O)C(F)(F)F.O=C(O)C(F)(F)F [GSK507274] | 0% |
| NCCCC(NC(=O)c1cc(Br)c(-c2ccnc3[nH]ccc23)s1)c1ccccc1.O=C(O)C(F)(F)F.O=C(O)C(F)(F)F (stereo not shown) [GSK1287544] | 0% |

| SMILES | %Inh |
| --- | --- |
| Cc1ccc(C(=O)Nc2ccc(Nc3ccnc4cc(-c5nccs5)ccc34)cc2O)cc1.Cl [GW494702] | 0% |
| CN(C)S(=O)(=O)c1cc(-c2ccc3nccc(-c4cccc(S(N)(=O)=O)c4)c3c2)cnc1N [GSK1669921] | 0% |
| COc1ccc(Nc2nccc(NCCNC(=O)c3cc4ccccc4s3)n2)cc1 [GSK1379896] | 0% |
| Cc1ccc(F)c(C(=O)Nc2cccc(-c3nn4ccccc4c3-c3ccnc(Nc4cccc(F)c4)n3)c2)c1F [GSK361061] | 38% |
| Nc1n[nH]c2cnc(-c3ccccc3)cc12 [SB-642124] | 0% |
| Cc1cccc(NC(=O)Nc2ccc(Oc3ncnc4ccn(C)c34)cc2)c1 | 0% |
| COc1cc2c(cc1OCCN1CCNCC1)ncc1c3ccc(C#N)cc3[nH]c21 | 0% |
| Fc1ccc(-c2ncn(C3CCNCC3)c2-c2ccnc(Oc3ccc(-c4ccccc4)cc3)n2)cc1 [SB-245391] | 19% |
| CC(=O)Nc1nc2cnc(Nc3cc(NC(=O)c4cccc(C5(C#N)CC5)c4Cl)ccc3C)nc2s1 | 0% |
| O=C(O)C(F)(F)F.O=C(O)C(F)(F)F.O=c1[nH]ccc2nc(N[C@@H]3CCCNC3)nc(Nc3ccc(S(=O)(=O)N4CCOCC4)cc3)c12 [GSK2177277] | 9% |
| Oc1cc(Nc2ccnc3cc(I)ccc23)ccc1F [GW552771] | 69% |
| COc1cccc(C(=O)Nc2cccc(Oc3ccc4nc(NC(=O)C5CC5)cn4n3)c2)c1 | 8% |
| O=C(Nc1cccc(Oc2ccc3nc(NC(=O)C4CC4)cn3n2)c1)c1ccccc1C(F)(F)F | 0% |
| Clc1ccc(-c2nn3ncccc3c2-c2ccnc(Nc3ccc4c(c3)OCCO4)n2)cc1 [GW829116] | 4% |
| O=C(Nc1cccc(-c2nn3ccccc3c2-c2ccnc(Nc3cccc(F)c3)n2)c1)c1c(F)ccc(F)c1Cl [GSK357952] | 18% |
| COC(=O)Nc1nc2ccc(Oc3ccc(NC(=O)Nc4cc(C(F)(F)F)ccc4F)cc3)cc2n1C.Cl [GW692089] | 0% |
| O=C(Nc1cccc(-c2nn3ncccc3c2-c2ccnc(Nc3ccccc3)n2)c1)c1c(F)cccc1F [GSK198271] | 0% |
| CN1CCN(CCCNc2nccc(-c3c(-c4ccc(F)cc4)nn4cc(C(F)(F)F)ccc34)n2)CC1 [GW621581] | 26% |
